These results are taken from PubChem BioAssay (Tox21).

Results filed as inconclusive are left out. Calls of active or inactive are those of the source. Unless noted, the call rests on the fitted dose curve.

Assay [1] in a line: Nuclear factor erythroid 2-related factor 2/antioxidant responsive element (Nrf2/ARE) small molecule agonists: qHTS cell viability counter screen in human keratinocytes (AID 1919968; active means well fitted curve in the direction sought with a large enough effect in the repeat runs; an effect the other way counts as inactive or inconclusive; further: nearly all actives have a fitted effect of over 55% in size; further: potency means the concentration at half of the fitted maximal effect). In short, it runs like this: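 Cytotoxicity was multiplexed with the Nrf2/ARE luciferase assay in the same wells. Stably transfected HaCaT keratinocytes were treated with test compounds for 23 h at 37 C. Cell viability was then measured by CellTiter-Fluor fluorescence.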

Assay [2] has as its target KiSS-1 receptor (Homo sapiens) (UniProt Q969F8). Nature of the assay: Human kisspeptin (KISS1R) small molecule agonists, calcium flux assay in KISS1R-HEK293 cells (AID 1920064; active means well fitted curve in the direction sought with a large enough effect in the repeat runs; an effect the other way counts as inactive or inconclusive). In short, it runs like this: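 Agonist activity is monitored as intracellular calcium rise in engineered HEK293 cells carrying human KISS1R. Cells are dye-loaded for 1 h at 37 C before compound addition, and fluorescence is recorded for 3 min.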

A short description of assay [3]: G protein-coupled receptor (GPCR) small molecule agonists, calcium flux assay: HEK293 wild type cell line counter screen (AID 1920065). The procedure, abridged:
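Seed cells, incubate 18 h (37 C, 5% CO2); add calcium dye, 1 h at 37 C; pin-transfer compounds, ATP control or DMSO; read fluorescence 480/540 nm each second for 3 min.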
(A change in cytosolic calcium serves as a functional read-out for many receptors and channels.)

Assay [4] in a line: p53 small molecule agonists, cell-based qHTS assay with human liver microsomes (AID 1963577). The procedure, abridged:
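p53RE-bla reporter cells were pre-incubated 5 h at 37 C, then treated with compounds plus human liver microsomes (0.5 mg/mL final) and NADPH (0.5 mg/mL final) for 16 h at 37 C. Beta-lactamase activity was read by LiveBLAzer fluorescence after 2 h at room temperature.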
A general note: qHTS replaces the single test concentration by a dilution series.

The nature of assay [5]: p53 small molecule agonists, cell-based qHTS assay with rat liver microsomes (AID 1963578). The procedure, abridged: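 p53RE-bla cells were exposed to compounds together with rat liver microsomes (0.5 mg/mL final) and NADPH (0.5 mg/mL final) for 16 h at 37 C, then read by LiveBLAzer beta-lactamase fluorescence after 2 h at room temperature.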
A short description of assay [6]: p53 small molecule agonists, cell-based qHTS assay with human liver microsomes: qHTS cell viability counter screen (AID 1963579). Further: nearly all actives have a fitted effect of over 45% in size. In short, it runs like this: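 p53RE-bla cells (4,000/well) were pre-incubated 5 h at 37 C, then given compounds in DMSO plus human liver microsomes (0.5 mg/mL final) and NADPH (0.5 mg/mL final) for 16 h at 37 C. Viability was read by CellTiter-Glo luminescence.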

Assay [7] can be described thus: p53 small molecule agonists, cell-based qHTS assay with rat liver microsomes: qHTS cell viability counter screen (AID 1963580). Further: nearly all actives have a fitted effect of over 45% in size. The procedure, abridged: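 Counter screen for cytotoxicity under metabolic activation: rat liver microsomes and NADPH, 0.5 mg/mL final each, added with compounds to p53RE-bla HCT-116 cells; 16 h at 37 C, then ATP luminescence read.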
A short description of assay [8]: p53 small molecule agonists, cell-based qHTS assay: qHTS cell viability counter screen (AID 1963581). Further: nearly all actives have a fitted effect of over 45% in size. In short, it runs like this: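 Viability was counter-screened in parallel with the p53 agonist reporter by measuring intracellular ATP luminescence in the same HCT-116 p53RE-bla wells after 16 h compound treatment at 37 C.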
The nature of assay [9]: p53 small molecule agonists, cell-based qHTS assay (AID 1963582; active means well fitted activation curve with a large enough effect in the signal ratio in the repeat runs, not every such curve was filed as active; the % refers to the signal ratio). In short, it runs like this: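 Cells carrying a p53-responsive bla reporter are treated with test compounds for 16 h at 37 C; beta-lactamase activity is then detected with LiveBLAzer B/G FRET substrate after 2 h at room temperature.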
Assay [10] has as its target 5-hydroxytryptamine receptor 2A (Homo sapiens) (UniProt P28223). The assay can be described thus: 5-hydroxytryptamine receptor 2A (HTR2A) small molecule antagonists, cell-based qHTS assay (AID 1963586). Further: nearly all actives have a fitted effect of over 45% in size. In short, it runs like this: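 CHO cells stably expressing human HTR2A were plated for 18 h at 37 C, then loaded with calcium dye for 1 h. Compounds were preincubated 5 min at room temperature before DOI (4 nM solution) was added. Kinetic fluorescence was read for 3 min.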

The target is the same in assay [11]. The assay can be described thus: 5-hydroxytryptamine receptor 2A (HTR2A) small molecule agonists, cell-based qHTS assay (AID 1963587). Further: nearly all actives have a fitted effect of over 30% in size. In short, it runs like this:
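HTR2A-CHO cells, plated 18 h at 37 C/5% CO2, dye-loaded 1 h at 37 C; compounds in DMSO added by pin tool (agonist mode). Intracellular calcium flux read as kinetic fluorescence on FDSS over 2 min at 1 s intervals.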

For assay [12], the target named is Muscarinic acetylcholine receptor M1 (Homo sapiens) (UniProt P11229). Nature of the assay: Cholinergic receptor muscarinic 1 (CHRM1) small molecule agonists, cell-based qHTS assay (AID 1963589). Further: nearly all actives have a fitted effect of over 35% in size. The procedure, abridged:
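Cells were plated and incubated 18 h at 37 C/5% CO2, loaded with calcium dye for 1 h at 37 C, then treated with compounds in DMSO. Fluorescence was recorded kinetically at 1 sec intervals.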

Assay [13] can be described thus: cAMP Responsive Elements (CRE) small molecule agonists, cell-based qHTS assay (AID 1963590). In short, it runs like this:
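Cells carrying a CRE-driven beta-lactamase reporter (HEK 293T) are seeded, incubated overnight (18 h), and treated with test compounds for 3 h at 37 C; reporter activity is then detected with a FRET substrate after 2 h at room temperature.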

Assay [14] is described as follows: cAMP Responsive Elements (CRE) small molecule antagonists, cell-based qHTS assay (AID 1963591; active means well fitted inhibition curve with a large enough effect in the signal ratio in the repeat runs, not every such curve was filed as active; the % refers to the signal ratio). The procedure, abridged:
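Cells (CRE-bla HEK 293T, DMEM with 10% dialyzed FBS and 25 mM HEPES) are seeded and incubated 18 h. Compounds are added with NKH477 agonist at 0.25 uM final for 3 h, then FRET substrate for 2 h.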

For assay [15], the target named is Beta-2 adrenergic receptor (Homo sapiens) (UniProt P07550). Nature of the assay: Adrenergic beta2 receptor (ADRB2) small molecule agonists, cell-based qHTS assay (AID 1963593).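 Further: CHO cells stably overexpressing human ADRB2.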 In short, it runs like this:
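CHO cells stably over-expressing ADRB2 were plated overnight at 37C, then dosed with compounds plus a stimulation mix containing 100uM IBMX and 25uM Ro-20-1724 for 0.5hr at room temperature. cAMP was measured by HTRF competition, 1hr.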

The target of assay [16] is D(2) dopamine receptor (Homo sapiens) (UniProt P14416). The assay can be described thus: Dopamine D2 receptor (DRD2) small molecule agonists, cell-based qHTS assay (AID 1963594). Further: nearly all actives have a fitted effect of over 35% in size. The procedure, abridged:
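HEK293 cells stably expressing DRD2 were cultured 24 h at 37 C, then given Ro20-1724 (0.1 mM final) and compounds for 10 min at room temperature. NKH477 (200nM) was then added for 30 min. cAMP was read by HTRF.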

The target in assay [17] is Muscarinic acetylcholine receptor M1 (Homo sapiens) (UniProt P11229). Nature of the assay: Cholinergic receptor muscarinic 1 (CHRM1) small molecule antagonists, cell-based qHTS assay (AID 1963588). Further: nearly all actives have a fitted effect of over 40% in size. In short, it runs like this: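 Compounds were tested at 15 concentrations in three independent runs. Dye-loaded CHRM1-CHO cells were exposed 5 min at room temperature before stimulation by acetylcholine added at 50nM. Intracellular calcium was read kinetically on FDSS for 3 min.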

Assay [18] has as its target Beta-2 adrenergic receptor (Homo sapiens) (UniProt P07550). The assay can be described thus: Adrenergic beta2 receptor (ADRB2) small molecule antagonists, cell-based qHTS assay (AID 1963592). Further: series mostly up to about 92 µM; nearly all actives have a fitted effect of over 50% in size. The procedure, abridged:
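Assay format: CHO-ADRB2 cells, 18-20hr seeding at 37C/5% CO2, then compound plus 1nM isoproterenol agonist mix for 0.5hr RT. Homogeneous time-resolved fluorescence cAMP detection after 1hr, expressed as 665/615 nm ratio.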

Assay [19] concerns the target D(2) dopamine receptor (Homo sapiens) (UniProt P14416). Nature of the assay: Dopamine D2 receptor (DRD2) small molecule antagonists, cell-based qHTS assay (AID 1963595; active means well fitted inhibition curve with a large enough effect in the signal ratio in the repeat runs, with a control signal flat; the % refers to the signal ratio). The procedure, abridged:
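HTRF cAMP read-out at 665 and 620 nm emission (340 nm excitation). Antagonist mode: compounds were tested against 12 nM quinpirole in DRD2-HEK293 cells, with 200 nM NKH477 raising cAMP and 0.1 mM Ro20-1724 blocking its breakdown.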

Sequence of 5-hydroxytryptamine receptor 2A (Homo sapiens) (P28223 whole entry, looked up): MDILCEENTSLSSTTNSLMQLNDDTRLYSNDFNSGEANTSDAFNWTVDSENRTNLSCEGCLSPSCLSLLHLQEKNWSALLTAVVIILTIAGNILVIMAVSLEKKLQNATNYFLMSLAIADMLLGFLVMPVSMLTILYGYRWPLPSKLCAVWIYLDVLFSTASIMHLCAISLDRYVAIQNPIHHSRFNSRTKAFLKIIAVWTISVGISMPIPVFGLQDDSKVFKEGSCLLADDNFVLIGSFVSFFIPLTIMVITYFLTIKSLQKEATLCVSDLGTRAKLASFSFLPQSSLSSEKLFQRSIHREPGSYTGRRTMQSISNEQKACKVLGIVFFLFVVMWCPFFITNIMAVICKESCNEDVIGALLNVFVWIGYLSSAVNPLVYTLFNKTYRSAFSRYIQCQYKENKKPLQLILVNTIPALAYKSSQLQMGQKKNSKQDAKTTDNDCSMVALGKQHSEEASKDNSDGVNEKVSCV
Sequence of Muscarinic acetylcholine receptor M1 (Homo sapiens) (P11229 whole entry, looked up): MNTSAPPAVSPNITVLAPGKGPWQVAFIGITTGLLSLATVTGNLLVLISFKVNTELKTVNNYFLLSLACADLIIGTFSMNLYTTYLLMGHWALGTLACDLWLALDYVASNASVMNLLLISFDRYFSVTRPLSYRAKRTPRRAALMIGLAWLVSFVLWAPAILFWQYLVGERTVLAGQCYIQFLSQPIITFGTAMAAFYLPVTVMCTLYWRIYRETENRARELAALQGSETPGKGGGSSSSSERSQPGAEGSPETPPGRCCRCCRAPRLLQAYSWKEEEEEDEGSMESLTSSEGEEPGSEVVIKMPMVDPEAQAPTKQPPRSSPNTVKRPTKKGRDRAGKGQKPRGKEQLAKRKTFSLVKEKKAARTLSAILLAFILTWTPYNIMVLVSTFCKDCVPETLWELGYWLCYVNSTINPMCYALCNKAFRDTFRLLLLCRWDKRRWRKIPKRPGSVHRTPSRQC
Sequence of Beta-2 adrenergic receptor (Homo sapiens) (P07550 whole entry, looked up): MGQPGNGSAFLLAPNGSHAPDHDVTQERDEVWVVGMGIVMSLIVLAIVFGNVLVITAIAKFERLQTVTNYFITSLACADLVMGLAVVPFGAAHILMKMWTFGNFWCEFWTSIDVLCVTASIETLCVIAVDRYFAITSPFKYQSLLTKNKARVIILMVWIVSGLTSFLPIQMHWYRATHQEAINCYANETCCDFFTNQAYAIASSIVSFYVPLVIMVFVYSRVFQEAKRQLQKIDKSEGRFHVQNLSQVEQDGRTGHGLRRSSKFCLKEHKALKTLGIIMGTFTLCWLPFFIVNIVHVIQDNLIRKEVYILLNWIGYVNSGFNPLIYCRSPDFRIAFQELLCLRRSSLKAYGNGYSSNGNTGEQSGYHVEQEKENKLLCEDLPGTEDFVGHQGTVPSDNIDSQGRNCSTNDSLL
Sequence of KiSS-1 receptor (Homo sapiens) (Q969F8 whole entry, looked up): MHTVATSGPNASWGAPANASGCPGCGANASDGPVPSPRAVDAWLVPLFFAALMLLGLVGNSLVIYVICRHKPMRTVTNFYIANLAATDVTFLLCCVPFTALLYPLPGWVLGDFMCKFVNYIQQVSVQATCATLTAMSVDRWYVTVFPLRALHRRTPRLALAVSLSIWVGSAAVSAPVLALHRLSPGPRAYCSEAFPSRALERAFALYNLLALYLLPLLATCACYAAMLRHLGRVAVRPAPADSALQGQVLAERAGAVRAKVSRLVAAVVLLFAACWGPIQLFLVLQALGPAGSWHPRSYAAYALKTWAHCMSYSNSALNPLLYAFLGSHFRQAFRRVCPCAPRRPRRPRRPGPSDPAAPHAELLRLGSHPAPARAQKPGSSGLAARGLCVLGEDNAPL
Sequence of D(2) dopamine receptor (Homo sapiens) (P14416 whole entry, looked up): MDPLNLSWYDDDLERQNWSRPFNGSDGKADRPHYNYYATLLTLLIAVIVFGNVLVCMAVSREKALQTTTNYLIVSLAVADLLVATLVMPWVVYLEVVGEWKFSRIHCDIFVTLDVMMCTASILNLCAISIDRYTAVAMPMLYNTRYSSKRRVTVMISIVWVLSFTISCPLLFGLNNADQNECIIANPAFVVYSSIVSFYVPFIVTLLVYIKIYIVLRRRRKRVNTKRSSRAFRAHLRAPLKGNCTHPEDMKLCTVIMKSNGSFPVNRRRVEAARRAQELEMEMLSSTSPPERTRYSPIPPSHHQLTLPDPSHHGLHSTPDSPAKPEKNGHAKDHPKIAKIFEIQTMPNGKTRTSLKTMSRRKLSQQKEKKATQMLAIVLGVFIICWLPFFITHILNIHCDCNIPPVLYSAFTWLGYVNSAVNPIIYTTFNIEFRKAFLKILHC

With `C=CCCCCCCCC`, the Potency entry in assay [1], in [2], in assay [3], in assay [4], in assay [5] and in [6] was “inactive” in each case. Moreover, the Potency result in assay [7], in assay [8], in assay [9], in assay [10], in assay [11] and in assay [12] was “inactive” throughout. In addition, the Potency result in [13], in assay [14], in assay [15] and in assay [16] was “inactive” in each case.
For the compound `ON=C1CCCCC1`, the Potency result in [1], in assay [2], in [3], in assay [4], in [5] and in assay [6] was “inactive” each time. The Potency entry in assay [7], in [8], in assay [9], in assay [10], in [11] and in assay [17] was “inactive” each time. Besides, the Potency entry in assay [12], in [13], in assay [14], in assay [18], in assay [15] and in assay [16] was “inactive” in each case. Moreover, the Potency result in assay [19] is “inactive”.
Turning to `CC(C)(C)CC(C)(C)c1ccc(O)c(-n2nc3ccccc3n2)c1`, the Potency in assay [1] is 48.6 µM (active). For the same compound, the Potency result in [2], in assay [3], in assay [4], in [5], in assay [6] and in [7] was “inactive” each time. The Potency result in assay [8], in assay [9], in [10], in assay [11], in assay [12] and in [13] was “inactive” each time. In addition, the Potency result in [14], in assay [18], in assay [15], in [16] and in assay [19] was “inactive” in each case.
As for `O`, the Potency entry in assay [1], in assay [2], in assay [3], in assay [4], in [5] and in [6] was “inactive” each time. Moreover, the Potency result in assay [7], in assay [8], in assay [9], in assay [13], in assay [14] and in assay [18] was “inactive” throughout. Moreover, the Potency entry in [15], in assay [16] and in [19] was “inactive” throughout.
On to `O=C(O)c1cc(=O)[nH]c(=O)[nH]1`, for which the Potency result in assay [1], in assay [2], in assay [3], in [4], in [5] and in assay [6] was “inactive” throughout. The Potency entry in [7], in [8], in assay [9], in [10], in assay [11] and in assay [17] was “inactive” throughout. For the same compound, the Potency entry in assay [12], in assay [13], in [14], in assay [18], in assay [16] and in [19] was “inactive” in each case.
`COCC(C)OC(C)=O` (stereo unspecified): the Potency entry in [1], in assay [2], in [3], in [4], in assay [5] and in [6] was “inactive” each time. For the same compound, the Potency result in assay [7], in [8], in assay [9], in [10], in assay [17] and in assay [12] was “inactive” throughout. For the same compound, the Potency result in assay [13], in assay [14], in [18] and in assay [19] was “inactive” each time.
In the case of `CC/C=C\C#N`, the Potency entry in [1], in [2], in assay [3], in [4], in assay [5] and in [6] was “inactive” throughout. The Potency result in [7], in [8], in [9], in assay [10], in [11] and in assay [17] was “inactive” each time. Besides, the Potency entry in assay [12], in [13], in assay [14], in [18], in [15] and in assay [16] was “inactive” throughout. Further, the Potency entry in [19] was “inactive”.
